Compound activity: PubChem BioAssay, Broad Institute
aSyn 5UTR act – Activators via SNCA 5'UTR binding, MLPCN. alpha-synuclein 5'UTR reporter, activators screen. activity score, % (tested at 7.5 µM), hits read low. hit rate 7.1% among 300,000. AID 1814; in the data active = activity score below about -60%
* marks the source's active call; other numbers are inactive results. Not all results are given here.

SMILES	aSyn 5UTR act
CCN1CCN(C(=O)c2cc3ccc(OC)cc3[nH]2)CC1	-135*
Cc1ccccc1Nc1nnc(SCC2CCCCO2)s1 (stereo not given)	-85*
[O-]/[N+](=C/c1ccc(F)cc1)c1ccc(Cl)cc1	-177*
Cc1nc2ccccc2c(=O)n1/N=C/c1cn(-c2ccccc2)nc1-c1cccs1	-67*
COc1ccc(/C=C2\SC(=O)N(CCNC(=O)C3CC4C=CC3C4)C2=O)cc1 (stereo not given)	-194*
O=C(O)c1ccc(N=NN2CCCCC2)cc1	-85*
O=C(CCN1C(=O)C2CCCCC2C1=O)Nc1nc(-c2ccccc2)cs1 (stereo not given)	-65*
CCCCC(=O)NC(c1ccc(N(C)C)cc1)c1ccc2cccnc2c1O (stereo not given)	62
Cc1ccc(NC(=O)OCc2cccs2)cc1	-191*
CCCn1nnc(NC(=O)c2ccc3ccccc3c2)n1	-185*
CC(NC(=O)Nc1ccc(Br)cc1)C(C)(C)C (stereo not given)	-77*
O=C(Nc1ccc(F)cc1F)c1ccc2nc(N3CCOCC3)sc2c1	-62*
COc1cc2c(cc1NC(=O)COC(=O)C(CCSC)NC(=O)c1ccccc1Cl)oc1ccccc12 (stereo not given)	-136*
CCOC(=O)/C=c1\s/c(=C\c2c(OC)ccc3ccccc23)c(=O)n1CC(=O)NCC1CCCO1 (stereo not given)	71
Cc1cc(/C=N/Nc2nc(N)ncc2[N+](=O)[O-])c(C)n1-c1cccc(C(F)(F)F)c1	-117*
O=C(Nc1cccc(S(=O)(=O)N2CCCCCC2)c1)c1ccc2ccccc2n1	-89*
CC(C)NC(=S)N/N=C/c1sc(N2CCCCC2)nc1-c1cccs1	-69*
CCCCn1nnc(NC(=S)NC(=O)c2cccs2)n1	-114*
Cc1ccc(O)c(C(=O)c2cnn(-c3ccccc3)c2)c1	-68*
COc1ccc(/C=C2\SC(=O)N(CCC(=O)Nc3ccccc3)C2=O)cc1OC	82
O=C(NNC(=O)c1cnccn1)c1ccc(Cl)c(Cl)c1	51
COCCCNC(=O)/C=C1\Sc2ccccc2N(Cc2ccccc2F)C1=O	-94*
CCc1cc2c(N=Nc3c(O)[nH]c4ccccc34)ncnc2s1	-62*
FC(F)(F)c1ccc(Nc2nnnc3ccccc23)cc1	-140*
Cc1ccc2c(CC(=O)NCc3ccco3)coc2c1C	-95*
SMILES	aSyn 5UTR act
Cc1ccc(NC(=O)Nc2ccc3c(c2)OCO3)cc1F	-109*
O=C(COc1ccccc1[N+](=O)[O-])N/N=C/c1cccc(OC(=O)c2ccc3c(c2)OCO3)c1	-157*
O=S1(=O)C=C(N2CCOCC2)c2ccccc21	-70*
COc1ccc(C2/C=C\CN(C(=O)Nc3ccc(C(F)(F)F)cc3)CC(=O)N2Cc2ccc(F)cc2)cc1 (stereo not given)	71
c1ccc(CSc2ccc(-c3cccnc3)nn2)nc1	-78*
CC(=O)Nc1ccc(Nc2c3c4c(cccc4n(C)c2=O)C(=O)c2ccccc2-3)cc1	59
COc1ccc(Cl)cc1NC(=O)C1COc2ccccc2O1 (stereo not given)	-65*
Cc1cc(N2CCN(C)CC2)nc2ccc(NC(=S)NCc3cccs3)cc12	-78*
CCSc1nnc(NC(=O)C2CCCCC2)s1	-98*
CCn1c(COc2ccc(C)cc2)nc2ccccc21	-126*
Cn1nccc1C(=O)Nc1sc2c(c1C#N)CCCC2	-100*
O=C(c1ccc2ccccc2c1)N1CCN(Cc2ccccc2)CC1	-85*
CC(=O)Nc1nc2ccc(Br)cc2s1	-107*
CC1CCC(NC(=O)CCC(=O)N2CC(C)Oc3ccccc32)CC1 (stereo not given)	-144*
Cc1ccc(-c2nn(CC(=O)NCc3cc(-c4nn(C)c(=O)c5ccccc45)ccc3C)c(=O)c3ccccc23)cc1	114
N/C(Cc1cccs1)=N\OC(=O)COc1ccccc1Cl	-174*
Cc1nc2sc(C(=O)OC(C)C)c(N)c2c(C)c1C	-190*
Cc1cnc(NC(=O)/C=C/c2ccc(Br)o2)s1	-106*
COc1ccc(N=C(C)C2=C(O)COC2=O)cc1	-93*
CC(=O)Oc1ccc2occ(C(=O)c3ccccc3)c2c1	-134*
COc1cccc(C(=O)Nc2cccc(OC(C)=O)c2)c1	-90*
Cc1ccc2nc(-c3ccc(NC(=O)COCC(=O)O)cc3)sc2c1	-96*
O=c1[nH]c2ccccc2nc1-c1cccs1	-152*
CC(Oc1ccc(Cl)cc1Cl)c1nc(-c2ccc(NC(=O)c3cccnc3)cc2)no1 (stereo not given)	92
CCn1cc(Cl)c(C(=O)Nc2cccc(C(F)(F)F)c2)n1	-105*
SMILES	aSyn 5UTR act
Clc1ccc(OCc2cn3cccnc3n2)c2ncccc12	-64*
COc1cc(/C=C2/SC(=S)N(CC3CCCO3)C2=O)ccc1O (stereo not given)	-95*
NC(=O)COc1ccc(-c2noc(COc3ccccc3[N+](=O)[O-])n2)cc1	-84*
CCCCC(=O)Nc1sc2c(c1C(N)=O)CCC2	-85*
C=CCn1c(=S)[nH]c2nc3c(cc2c1=O)CCCC3	-92*
O=C(Nc1ccc(N2CCN(Cc3ccccc3F)CC2)cc1)c1ccc([N+](=O)[O-])o1	105
CCOc1ccc(C(=O)Nc2ccc3c(c2)OCCO3)cc1OC	-144*
CSc1ccc(/C=N/NC(=O)c2cccc(O)c2)cc1	-167*
O=C(CCl)Nc1ccc(N=Nc2ccccc2)cc1	-63*
CN(C)/C=N/c1sc2c(c1C#N)CCCCC2	-124*
COC(=O)C1C(=O)c2c([nH]c(C(=O)OC3CCCCCC3)c2C)CC1C (stereo not given)	-115*
Oc1ccc(-c2cn3ccccc3n2)cc1O	-124*
COc1ccccc1NC(=O)Nc1nnc(C(C)C)s1	-81*
CC(C)Oc1ccc(C(=O)Nc2cccc3cccnc23)cc1	-136*
C/C(=N\NC(=S)Nc1ccc(F)cc1)c1ccc2c(c1)OCCO2	-80*
COc1cccc(NC(=S)Nc2ccc(Br)cc2Cl)c1	-93*
C[C@@H]1C=CC(=O)O[C@@H]1c1ccc(Cl)cc1	-194*
CCOc1cccc(-c2c(C(=O)N/N=C(\C)c3ccccn3)nnn2-c2nonc2N)c1	90
Cc1ccc(C(=O)NC(=S)Nc2cccnc2Cl)cc1	-138*
O=c1c2ccccc2sc2ccc(Cl)cc12	-106*
Cc1c(Cc2ccc3c(c2)OCO3)sc(NC(=O)c2ccc3ccccc3c2)c1C(N)=O	-80*
C/C(=N\NC(=O)c1c(C)nc2ccccn12)c1ccco1	-139*
O=C(c1cc(-c2ccc(Br)cc2)on1)N1CCCCCC1	-145*
O=C(Cn1cnc2ccccc2c1=O)c1ccc2c(c1)OCCO2	-130*
S=C(N/N=C/c1ccc(Br)cc1)N1CCCCC1	-195*
SMILES	aSyn 5UTR act
Cc1cc2nc(N3CCN(C(=O)c4ccco4)CC3)sc2cc1C	-129*
CCN1/C(=C/C(C)=C/c2sc3ccccc3[n+]2CC)Sc2ccccc21	100
CCC(C)(C)C1CCC(=NNC(=S)Nc2ccccc2)CC1 (stereo not given)	-124*
CCCCN1C(=O)C(=O)N(CC(=O)N2N=C3/C(=C/c4ccco4)CCCC3C2c2ccco2)C1=O (stereo not given)	-86*
Cc1ccc2c(CN(C)Cc3ccccc3)cc(=O)oc2c1C	-80*
Brc1ccc(N=Nc2ccc3ccccc3n2)cc1	95
COc1ccc(-c2cc(C(=O)Nc3cc(C)ccc3O)no2)cc1	-132*
Oc1ccc(Nc2nc3ccccc3nc2Nc2ccc(O)cc2)cc1	108
CCOC(=O)C1CCN(C(=O)/C=C/c2ccccc2)CC1	-139*
CC(=O)c1cccc(N/C=C\C(=O)c2ccc(C)cc2)c1	-159*
Cn1c(CN2CCCCC2)nc2cc(NC(=O)c3ccccc3)ccc21	-73*
